The source of these data is PubChem BioAssay (NCI).

What all share (assay): NCI-60 one-dose screen, 48 h (100 = growth as untreated, 0 = no growth, -100 = all killed)
Common to all, as to details: 10 µM unless noted

The subject of test [1] is NCI-H23 lung.
Test [2] deals with NCI-H226 lung.
In test [3] the test system is NCI-H322M lung.
For test [4], the system named is HOP-62 NSCLC.
Test [5] relates to NCI-H460 lung.
Test [6] relates to HOP-92 NSCLC.
Test [7] concerns NCI-H522 lung.
Test [8] deals with 786-0 renal.
Test [9] has as its system COLO 205 colon.
The test system of test [10] is DU-145 prostate.
Test [11] relates to K-562 leukemia.
Test [12] deals with MDA-MB-231 breast.
Test [13] concerns RXF 393 renal.
Test [14] concerns SF-268 CNS.
The subject of test [15] is SF-295 CNS.
The test system of test [16] is SF-539 CNS.
The subject of test [17] is M14 melanoma.
Test [18] relates to A549/ATCC NSCLC.
Test [19] relates to MALME-3M melanoma.
The subject of test [20] is UACC-257 melanoma.

Compounds without any hit were thinned out: in the full panel of roughly 83,000, 20% have a hit.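 Assay: single dose, 48 h. Readout: percent growth (0 = no net growth; negative = cell death). Active: <10.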 Values without a mark were called inactive. The source made the active and inactive calls.

Consider `COc1cnc2c(c1)C(=O)c1c-2n(CCCn2ccnc2)c(=O)c2cc(Cl)ccc12`, for which the growth is -1.2% (active) in [1]; 6.75% (active) in test [2]; 22.4% in [3]; -16.7% (active) in [4]; 1.24% (active) in test [5]; 31.8% in test [6]. Also, the growth was 12.3% in [7]; -17.9% (active) in [8]; 11.1% in test [9]; 2.01% (active) in test [10]; 5.92% (active) in test [11]; 55.2% in [12]. The growth in [13] was -33.6% (active); in test [14], 21.9%; in test [15], 0.124% (active); in test [16], -11.6% (active); in test [17], -2.18% (active).
As to `N#Cc1c(C(F)(F)F)cc(Nc2ccc3nc(NCCN4CCCC4)oc3c2)n2c1nc1ccccc12`, the growth in test [1] was 81%; in test [2], 82.8%; in test [3], 87.4%; in [4] it was 75%; in test [5], 99.4%; in test [7] it was 58.2%. The growth in test [18] is 56.7%; in [8], 26.1%; in test [9], 38.7%; in test [10], 89%; in test [11], 11.8%; in test [12], 32.7%. Also, the growth in [13] was 55.4%; in [14], 78.8%; in test [15] it was 74.7%; in [16], 86.4%; in test [17] it was 84.4%.
As to `CC(CCCC(=O)O)c1ccoc1` (stereo not given), the growth in test [1] was 97.7%; in test [2], 102%; in [3], 99.8%; in test [4] it was 101%; in test [5], 110%; in test [7] it was 83.2%. The growth in test [18] was 100%; in test [8], 98.8%; in test [9] it was 101%; in test [10], 103%; in test [11], 103%; in test [19], 96.8%. The growth in [12] was 109%; in test [14], 95.8%; in [15] it was 95.4%; in [16], 102%; in [17] it was 97.2%.
Take `FC(F)(F)c1ccc(CNc2ccc(Cc3c[nH]c4ncc(Cl)cc34)cn2)cn1`: the growth is 23.7% in test [1]; 9.04% (active) in test [2]; 33.2% in [3]; 23.1% in [4]; 44.5% in [5]; 9.44% (active) in test [7]. Also, the growth was 5.16% (active) in test [18]; -49.3% (active) in test [8]; -72.4% (active) in [9]; 61.2% in test [10]; 12.4% in test [11]; 15.9% in [19]. The growth in test [12] is 24.5%; in test [13], -7.15% (active); in test [14], 27.7%; in [15], 13.6%; in [16], 19.3%; in [20], 7.18% (active). Moreover, in [17], the growth is 11.5%.
Turning to `O=C(NC[C@H](O)CO)c1ccncc1Nc1ccc(I)cc1F`, the growth in test [1] is 15.9%; in [2], 50.2%; in test [3] it was 19.8%; in test [4], 23.7%; in test [5], 53.2%; in test [7] it was 51.6%. For the same molecule, the growth was 32.2% in [18]; 70.2% in test [8]; -8.7% (active) in test [9]; 63.4% in [10]; 37.2% in [11]; -7.31% (active) in test [19]. Further, the growth in [12] is 29.8%; in test [13] it was 15.1%; in test [14] it was 71.3%; in test [15], 67.1%; in test [16], 52.5%; in [20], -19.2% (active). Further, the growth in test [17] was 3.95% (active).
In the case of `COc1ccc(Br)cc1NC(=O)Nc1cccc2c1ccn2Cc1ccnc(N)c1`, the growth in test [1] was 55.1%; in test [2], 22.2%; in [3], 32.7%; in [4], -44.7% (active); in [5] it was 14.6%; in [7], -50.9% (active). In addition, the growth in test [18] is 18.9%; in test [8] it was 31.2%; in test [9], -57.5% (active); in [10], 58.7%; in test [11], 4.41% (active); in test [19], 42.1%. For the same molecule, the growth in test [12] is -2.75% (active); in test [13], 16.3%; in [14], 47.5%; in test [15], -6.47% (active); in [16] it was 27.5%; in test [20], 32.5%. For the same molecule, the growth in [17] was -30.2% (active).
With `CC(C)c1cc(CNc2nc(Nc3cc(C4CC4)[nH]n3)cc(N3CCN(C)CC3)n2)on1`, the growth in [1] is -25% (active); in test [2], -3.34% (active); in test [3], -20.1% (active); in [4], -23.5% (active); in [5], -47.6% (active); in test [7], -34.7% (active). In addition, the growth is 3.1% (active) in test [18]; 10.3% in test [8]; -69.6% (active) in test [9]; -15.7% (active) in [10]; 5.67% (active) in test [11]; -42.9% (active) in test [19]. In addition, the growth in test [12] was 6.11% (active); in [13] it was -54.1% (active); in test [14], -3.51% (active); in test [15], 6.84% (active); in test [16], -61.8% (active); in [20], -14.3% (active). Moreover, the growth in test [17] was -37.5% (active).
`CCc1ccc(/C=C/c2ccc(O)c3ncccc23)[n+](C)c1`: the growth in test [1] is 21%; in test [2], 24.2%; in [3] it was 48.7%; in test [4], 24.5%; in test [5] it was 17.2%; in test [6], 83.6%. Moreover, the growth in [7] is 1.23% (active); in [8], 89.4%; in [9] it was 70.9%; in [10], 42.8%; in test [19], 63.5%; in test [12], 90.9%. Also, the growth was 47.7% in [14], 58.5% in test [15], 62.7% in test [16] and 47.6% in [17].
`COc1ccc(-c2cc3c(oc2=O)-c2ccccc2OC3OC(C)=O)cc1` (stereo not given): the growth was 93.4% in [1]; 94.3% in [2]; 100% in [3]; 98.8% in [4]; 104% in test [5]; 83.5% in test [6]. Also, the growth in test [7] was 88%; in test [8], 91.3%; in [9], 97.4%; in test [10] it was 107%; in test [11], 62.5%; in test [19], 107%. Further, the growth in [12] was 85.7%; in [14], 108%; in [15], 97.9%; in [16] it was 101%; in test [17], 101%.
